# Laboratory results from PubChem BioAssay (NCI).
# This is part of a sample that, as a whole, favours compounds with a hit. Of some 79,000 tested, about 15% had one in any assay. A number with no mark means an inactive call. The source made the active and inactive calls. No stated cut-off is given here; in the data, active means growth inhibition above about 70%; inactive means the rest.
# Experiment: NCI Yeast Anticancer Drug Screen. Data for the mgt1 strain (AID 153)
# Details: S. cerevisiae mgt1 mutant growth inhibition, active compounds read high
# Procedure: Growth inhibition of yeast strains with defined genetic alterations is measured as a screen for potential anti-cancer activity. Selected strains with alterations in DNA damage repair or cell cycle control were exposed to compounds and growth inhibition was measured relative to vehicle treated controls. The strain used in this assay is mgt1
Structure (SMILES),growth inhibition (at 1.2 µM),growth inhibition (at 3.7 µM),growth inhibition (at 11.0 µM),growth inhibition (at 33.0 µM),growth inhibition (at 100.0 µM)
COc1ccc(N2CN(C)CSC2=S)cc1,-51%,-48%,-36%,-11%,61%
CC(=O)C1(O)Cc2c(O)c3c(c(O)c2C(OC2CC(N)C(O)C(C)O2)C1)C(=O)c1ccccc1C3=O (stereo not given),4%,45%,92% (active),97% (active),98% (active)
O=NN(CCCl)C(=O)NC1CCCCC1,-3%,-2%,1%,2%,10%
O=C(CCc1ccccc1)ON1C(=S)C(c2ccccc2)(c2ccccc2)N=C1Sc1ccccc1,44%,50%,51%,54%,56%
Cc1cc(N=C2C=CC(=[N+](C)C)C=C2)c(N)cc1N,4%,15%,28%,52%,75% (active)
O=C(/C=N/O)Nc1cc(Cl)c(Cl)cc1Cl,-8%,-9%,34%,60%,92% (active)
Nc1nc(N)c2cc(Sc3ccc4ccccc4c3)ccc2n1,-23%,12%,74% (active),93% (active),94% (active)
O=C(O)c1cccc2cccc(-c3c4ccc(=O)cc-4oc4cc(O)ccc34)c12,20%,41%,79% (active),88% (active),96% (active)
